# Calls of active or inactive are those of the source.
# Key:
# [1] = tested on: Human papillomavirus type 1a protein E7 (residues 44-93); test: HPV1a E7 fragment binders on microarrays, primary screen, biochemical, small-molecule microarray, residues 44-93, 635 nm fluorescence (AID 1108); details: small-molecule microarray binding, fluorescence 635 nm; higher = more signal;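 also: E7 fragment applied at 1 µg/mL in TBST for 1 h at 4 C; score combines spot fluorescence with its signal to noise ratio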
# [2] = modulators of HCV replicon luciferase signal, primary screen, HCV replication inhibitor project, Huh7 cells, luciferase reporter (AID 1109); details: 48 h, higher = more signal;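 also: huh7 hepatoma cells harbouring a luciferase neomycin HCV replicon reporter; luciferase luminescence as measure of HCV replicon replication; test concentration not given here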
# [3] = target: Left-right determination factor 2 (Homo sapiens) (UniProt O00292); test: LEFTY2 binders on small-molecule microarrays, primary screen, biochemical, small-molecule microarray, 635 nm fluorescence scan (AID 1110); details: LEFTY2 binding, higher = more signal
# [4] = target: Calmodulin-1 (Homo sapiens) (UniProt P0DP23); test: CALM1 binders on microarrays, EGTA buffer, profiling panel, biochemical, small-molecule microarray, Cy5-labelled CALM1 (AID 1111); details: Cy5-CALM1 binding fluorescence, higher = more signal;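 also: labelled calmodulin applied in Tris saline Tween buffer holding calcium plus EGTA and DTT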
# [5] = target: Calmodulin-1 (Homo sapiens) (UniProt P0DP23); test: calcium-bound CALM1 binders on microarrays, profiling panel, artefact control for SMM control-protein annotation, biochemical, small-molecule microarray, Cy5-labelled CALM1, plus calcium (AID 1112); details: Cy5-CALM1 binding fluorescence, higher = more signal;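 also: score merges spot fluorescence with signal to noise from triplicate slides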
# [6] = small-molecule microarray binders of probe aWnt5a, primary screen, biochemical, biotinylated probe, 635/667 nm fluorescence (AID 1113); details: higher = more signal;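 also: score merges 667 nm fluorescence intensity with signal-to-noise per printed feature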
# [7] = small-molecule microarray binders of probe aShh, primary screen, biochemical, biotinylated probe, 635/667 nm fluorescence (AID 1114); details: higher = more signal;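 also: probe is biotin-labelled aShh protein from a stem cell growth factor screen; measures binding of labelled protein to compounds printed on the slide; score merges feature fluorescence at 667 nm with signal-to-noise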
# [8] = small-molecule microarray binders of probe aNog, primary screen, biochemical, biotinylated probe, 635/667 nm fluorescence (AID 1115); details: higher = more signal;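 also: probe is biotinylated aNog protein used at 0.15 µg/mL for 1 h at 4 C; z-score combines 667 nm fluorescence of each spot with its signal to noise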
# [9] = target: Torsin-1A-interacting protein 1 (Homo sapiens) (UniProt Q5JTV8); test: LAP1 binders from COS7 cell lysate, primary screen, small-molecule microarray, 635/667 nm fluorescence (AID 1116); details: COS7-hLAP1 lysate binding, 635 nm fluorescence, higher = more signal
# [10] = target: Alpha-bungarotoxin (Bungarus multicinctus) (UniProt P60615); test: alpha-bungarotoxin binders on microarray, profiling panel, artefact control for SMM control protein annotation, biochemical, small-molecule microarray, Alexa647 label, 635/667 nm fluorescence (AID 1117); details: alpha-BTX-A647 binding fluorescence, higher = more signal
# Albumin (Bos taurus) = Albumin (Bos taurus) (UniProt P02769); test: bovine serum albumin binders on microarray, profiling panel, artefact control for SMM control protein annotation, biochemical, small-molecule microarray, Alexa647 label, 635/667 nm fluorescence (AID 1118); details: BSA-A647 binding, fluorescence 635 nm, higher = more signal;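 also: score merges 667 nm emission intensity and signal-to-noise per printed compound spot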
# [11] = small-molecule microarray binders of probe aXIP, primary screen, biochemical, NeuroSMM set, 635/667 nm fluorescence (AID 1119); details: higher = more signal, called active from +8 up or from −8 down;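 also: probe is the protein aXip251-270 applied at 1 µg/mL to compound-printed slides; binding of probe to printed compounds measured as 667 nm fluorescence plus signal to noise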
# [12] = small-molecule binders of probe aNOTCH3, primary screen, biochemical, small-molecule microarray, 635/667 nm fluorescence (AID 1120); details: higher = more signal;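 also: probe is a biotin-tagged antibody raised against NOTCH3 rather than NOTCH3 protein; score merges spot fluorescence near 667 nm with spot signal to noise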
# [13] = small-molecule binders of probe aNOTCH2, primary screen, biochemical, small-molecule microarray, 635/667 nm fluorescence (AID 1121); details: higher = more signal;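 also: score merges feature fluorescence read at 667 nm with its signal to noise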
# [14] = target: Carbonic anhydrase 2 (Homo sapiens) (UniProt P00918); test: CAII small-molecule binders, profiling panel, biochemical, small-molecule microarray, Alexa647-labelled CAII (AID 1122); details: CAII-A647 binding fluorescence, higher = more signal
# [15] = COS7 lysate on small-molecule microarray, probe aHis, 635 nm (AID 1123); details: COS7 cell lysate, fluorescence, higher = more signal;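 also: z-score combines 667nm fluorescence intensity with signal-to-noise per printed compound spot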
# [16] = compound binding in COS7 lysate, probe aLAP1, primary screen, cell lysate, small-molecule microarray (AID 1124); details: probe aLAP1, fluorescence, higher = more signal;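 also: lysate comes from COS7 cells expressing LAP1 and is applied at 0.3 µg/mL; score merges spot fluorescence near 667 nm with signal-to-noise over triplicate slides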
# Sam68 (KHDRBS1) = test: Sam68 small-molecule binders, primary screen, biochemical, small-molecule microarray, 635 nm fluorescence (AID 1125); details: small-molecule microarray binding, higher = more signal;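 also: score merges 667 nm channel intensity with signal to noise over triplicate slides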
# [17] = tested on: Chordin-like protein 2 (CHRDL2); test: CHRDL2 small-molecule binders, primary screen, biochemical, small-molecule microarray, 635 nm fluorescence (AID 1126); details: small-molecule microarray binding, fluorescence 635 nm; higher = more signal;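 also: printed compound slides probed with Chrdl2 protein at 4 µg/mL for 1 h at 4 C; score merges 667 nm emission intensity with signal to noise over three replicate slides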
# [18] = target: Concanavalin-A (Canavalia ensiformis) (UniProt P02866); test: ConA small-molecule binders, primary screen, artefact control for SMM control protein annotation, biochemical, small-molecule microarray, Alexa647 label, 635 nm (AID 1127); details: ConA-A647 binding fluorescence, higher = more signal;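 also: z combines 667 nm emission intensity with signal-to-noise across three replicate slides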
# Chain of Concanavalin-A (Canavalia ensiformis) (P02866 whole entry, looked up): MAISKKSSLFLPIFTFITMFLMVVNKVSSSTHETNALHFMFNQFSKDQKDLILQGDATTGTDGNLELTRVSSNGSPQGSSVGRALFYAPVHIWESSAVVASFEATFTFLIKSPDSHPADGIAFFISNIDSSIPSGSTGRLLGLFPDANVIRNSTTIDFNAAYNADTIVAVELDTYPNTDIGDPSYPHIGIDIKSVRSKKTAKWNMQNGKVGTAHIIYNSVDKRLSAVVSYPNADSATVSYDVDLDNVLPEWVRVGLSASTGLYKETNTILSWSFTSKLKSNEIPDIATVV
# Chain of Alpha-bungarotoxin (Bungarus multicinctus) (P60615 whole entry, looked up): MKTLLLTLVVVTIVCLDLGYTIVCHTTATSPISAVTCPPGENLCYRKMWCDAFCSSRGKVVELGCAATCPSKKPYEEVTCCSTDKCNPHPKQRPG
# Chain of Torsin-1A-interacting protein 1 (Homo sapiens) (Q5JTV8 whole entry, looked up): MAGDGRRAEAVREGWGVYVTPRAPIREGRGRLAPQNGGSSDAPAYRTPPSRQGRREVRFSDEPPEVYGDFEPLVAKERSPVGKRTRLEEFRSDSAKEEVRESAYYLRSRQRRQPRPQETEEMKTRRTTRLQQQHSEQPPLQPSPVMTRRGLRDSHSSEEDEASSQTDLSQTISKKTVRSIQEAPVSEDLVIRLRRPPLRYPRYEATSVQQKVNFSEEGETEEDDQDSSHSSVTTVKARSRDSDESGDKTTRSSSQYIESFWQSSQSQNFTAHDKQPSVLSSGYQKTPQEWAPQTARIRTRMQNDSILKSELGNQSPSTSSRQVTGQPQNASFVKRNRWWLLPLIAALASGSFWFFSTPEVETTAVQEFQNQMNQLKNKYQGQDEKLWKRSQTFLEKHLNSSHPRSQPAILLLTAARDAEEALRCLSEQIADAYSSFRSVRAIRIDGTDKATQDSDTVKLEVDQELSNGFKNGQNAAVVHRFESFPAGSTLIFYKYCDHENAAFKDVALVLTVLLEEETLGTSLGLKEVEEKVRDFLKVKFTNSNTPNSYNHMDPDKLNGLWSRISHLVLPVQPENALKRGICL
# Chain of Albumin (Bos taurus) (P02769 whole entry, looked up): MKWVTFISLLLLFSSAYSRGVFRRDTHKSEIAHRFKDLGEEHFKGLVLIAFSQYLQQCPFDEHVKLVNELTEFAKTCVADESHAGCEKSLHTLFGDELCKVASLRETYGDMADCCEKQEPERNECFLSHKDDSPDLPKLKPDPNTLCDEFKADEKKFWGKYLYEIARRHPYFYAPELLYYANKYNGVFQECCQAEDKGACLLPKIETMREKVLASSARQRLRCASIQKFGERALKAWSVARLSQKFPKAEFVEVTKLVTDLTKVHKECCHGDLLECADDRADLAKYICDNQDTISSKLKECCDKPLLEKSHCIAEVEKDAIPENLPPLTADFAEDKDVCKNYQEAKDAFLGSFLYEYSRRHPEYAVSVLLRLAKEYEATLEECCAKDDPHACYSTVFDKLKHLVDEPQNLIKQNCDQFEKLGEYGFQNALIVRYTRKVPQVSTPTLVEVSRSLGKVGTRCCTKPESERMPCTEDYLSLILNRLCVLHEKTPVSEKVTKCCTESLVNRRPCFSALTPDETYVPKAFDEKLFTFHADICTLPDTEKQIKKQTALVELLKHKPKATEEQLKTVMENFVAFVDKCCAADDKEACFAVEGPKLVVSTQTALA
# Chain of Left-right determination factor 2 (Homo sapiens) (O00292 whole entry, looked up): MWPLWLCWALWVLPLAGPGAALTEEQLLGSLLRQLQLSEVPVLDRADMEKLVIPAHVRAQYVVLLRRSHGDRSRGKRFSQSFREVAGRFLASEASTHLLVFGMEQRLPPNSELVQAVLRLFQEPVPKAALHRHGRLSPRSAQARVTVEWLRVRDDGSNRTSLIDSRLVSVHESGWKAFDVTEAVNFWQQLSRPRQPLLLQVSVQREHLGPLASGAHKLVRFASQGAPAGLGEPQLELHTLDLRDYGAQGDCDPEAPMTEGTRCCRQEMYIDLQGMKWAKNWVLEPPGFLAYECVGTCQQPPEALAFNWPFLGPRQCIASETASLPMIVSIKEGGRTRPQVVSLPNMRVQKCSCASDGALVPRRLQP
SMILES,composite z-score [1],z-score [2],composite z-score [3],composite z-score [4],composite z-score [5],composite z-score [6],composite z-score [7],composite z-score [8],composite z-score [9],composite z-score [10],composite z-score (Albumin (Bos taurus)),composite Z-score [11],composite z-score [12],composite z-score [13],composite z-score [14],composite z-score [15],composite z-score [16],composite z-score (Sam68 (KHDRBS1)),composite z-score [17],composite z-score [18]
CCOc1cc(C(O)C2C=CC3C(=O)N(c4ccccc4)C(=O)C3N2Nc2ccccc2F)ccc1O (stereo not given),0.357,-0.299,-0.325,0.182,0.479,0.302,0.536,1.71,-0.321,0.762,0.799,-0.209 (inactive),0.533,0.433,0.826,2.75,0.0411,0.339,0.0988,0.666
CN(C)CCCNC(=O)[C@@]1(C)c2ccccc2C(=O)N(Cc2ccc(OC(F)(F)F)cc2)[C@H]1c1ccc(CO)cc1,0.0228,-2.26,-1.01,-0.415,0.522,-0.115,-0.0978,0.738,1.76,1.5,0.548,0.0333 (inactive),-0.139,-0.0357,0.706,1.83,1.03,0.0786,-0.616,-0.451
CN(C)CCCC[C@@H]1NC(=O)[C@H]2C[C@@H](C(=O)O)[C@@H](c3ccc(O)cc3)N2C1=O,1.55,-0.0575,1.62,2.44,1.23,0.866,1.5,3,4.54,3.2,0.705,3.89 (inactive),1.65,0.68,0.946,4.01,1.31,1.33,1.48,1.24
C=CCOC(=O)[C@H]1[C@@H]2C(=O)O[C@@H](c3ccccc3)[C@@H](c3ccccc3)N2[C@@H](c2ccc(OCCOC(=O)[C@H]3C[C@H]4C(=O)N[C@@H](CC(C)C)C(=O)N4[C@H]3c3ccc(O)cc3)cc2)[C@]12C(=O)Nc1ccccc12,1.42,-1.75,1.44,0.538,-0.273,0.0919,-0.066,-0.582,1.78,1.52,-1.5,0.0398 (inactive),0.0695,-0.0666,0.368,1.74,0.878,1.31,1.26,1.06
CCOC(=O)C[C@H]1[C@H](OC(=O)c2cc3ccccc3oc2=O)[C@@H](NC(=O)CC(C)C)c2cc(OCCCO)ccc2N1C(=O)Cc1ccc(OC)cc1,0.653,-0.0665,0.455,-0.0388,-0.61,-0.16,-0.206,-0.238,0.571,-0.472,0.136,0.642 (inactive),-0.0376,-0.146,0.607,0.935,0.18,0.887,0.0676,0.433
C[C@@H]1ON(c2ccccc2)[C@H](c2ccccc2)[C@H]1C(=O)O,-0.429,0.387,0.25,0.0717,-0.124,0.0377,-0.2,0.618,0.109,0.167,-0.189,-0.107 (inactive),-0.0971,-0.0846,0.685,-0.0056,0.361,0.0005,0.204,-0.0755
COC(=O)[C@@]1(Cc2ccc(OC)cc2)[C@H]2c3cc(C(=O)N4CCCC4)n(Cc4ccc(Cl)c(C(F)(F)F)c4)c3C[C@H]2CN1C(=O)c1ccccc1,1.47,-2,0.0524,2.74,1.35,0.207,0.165,2.07,1.98,1.62,1.05,0.0685 (inactive),0.322,0.162,0.696,3.2,1.16,1.29,-0.754,1.2
COC(=O)[C@@]1(Cc2ccccc2)N=C(c2ccc(OCCCO)cc2)O[C@H]1c1ccccc1CN=[N+]=[N-],1.36,-3.42,0.024,-0.0422,-0.193,-0.0792,-0.153,-0.593,0.757,0.537,-0.158,0.282 (inactive),0.0655,-0.12,0.6,2.02,-0.415,1.2,-0.111,0.505
CC1CC/C=C\[C@H]2OC34C=CCN(CCN5CCOCC5)C(=O)[C@H]3N(CCCO)C(=O)[C@@H]4C2C(=O)O1 (stereo not given in full),-0.591,-0.945,-0.573,-0.589,-0.565,-0.192,-0.214,0.144,-0.181,-1.02,-1.3,0.0485 (inactive),-0.068,-0.164,0.91,-0.531,0.305,0.0414,-0.727,-0.187
CC(C)(C)N1CC=CC23O[C@@H]4/C=C\CCCOC(=O)C4[C@H]2C(=O)N(CCCCCO)[C@@H]3C1=O (stereo not given in full),-0.267,-0.887,-1.48,-0.677,-0.893,-0.213,0.074,-0.122,-0.286,-0.954,-1.58,0.794 (inactive),-0.349,-0.126,0.941,-0.584,0.566,-0.484,-1.46,-1.46

# From PubChem BioAssay
